Assay outcomes (PubChem BioAssay)
This is a sample that favours compounds with a hit; in the whole collection about 27% have one here.
Cav3 T inh = human Cav3.2 channel inhibition, primary screen. O95180. Cav3.2-expressing cells, Fluo-4 calcium fluorescence FDSS; hits give low values. B-score at 10 µM. actives 4% (n = 100,000). AID 449739;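 active means single-dose well whose peak fluorescence ratio is a statistical outlier from its plate by either plate-standardised score or position-corrected B-score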
CYP2C9 act = increases human cytochrome P450 2C9 activity; P11712; recombinant CYP2C9, luciferin-H conversion, luminescence; hits give high values; factor 1 = untreated enzyme, 0 = blocked; activation factor at 5 µM; actives 1.4% (n = 96,000); AID 1024;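 active means activation factor of 2 or more for CYP2C9 at a 5 µM dose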;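 further: 0 = sulfaphenazole-blocked wells and 1 = vehicle-only wells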
Target sequence (P11712 whole entry, looked up): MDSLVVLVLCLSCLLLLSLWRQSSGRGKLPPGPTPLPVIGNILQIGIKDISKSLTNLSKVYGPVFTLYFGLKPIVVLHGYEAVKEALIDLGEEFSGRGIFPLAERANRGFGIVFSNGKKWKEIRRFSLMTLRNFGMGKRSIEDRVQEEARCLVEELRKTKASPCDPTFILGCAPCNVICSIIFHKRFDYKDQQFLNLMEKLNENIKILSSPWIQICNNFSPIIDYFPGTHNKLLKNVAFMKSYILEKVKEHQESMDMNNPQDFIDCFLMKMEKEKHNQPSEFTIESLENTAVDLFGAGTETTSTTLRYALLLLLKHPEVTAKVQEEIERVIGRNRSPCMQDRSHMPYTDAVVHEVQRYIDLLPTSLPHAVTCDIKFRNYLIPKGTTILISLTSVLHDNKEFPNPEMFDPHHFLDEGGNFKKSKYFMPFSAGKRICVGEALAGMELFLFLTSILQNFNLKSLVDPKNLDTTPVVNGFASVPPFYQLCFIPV
CYP2C19 inh = inhibitors of human CYP2C19. P33261. AID 778. CYP2C19 Supersomes, luciferin-H EGE luminescence, 30 min. inhibition, % at 5 µM. actives 21% (n = 96,000);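 active means CYP2C19 inhibition above a set limit at 5 µM in the primary screen, cut at about 50% in these data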;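 further: plate controls were negative control wells for no effect and 2.5 mM tranylcypromine positive control for full effect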
CYP2C9 inh = blocks human cytochrome P450 2C9; CYP2C9 Supersomes, luciferin-H conversion, luminescence; inhibition, % at 5 µM; actives 20% (n = 96,000); P11712;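 active means blocking of liver enzyme CYP2C9 beyond about 50% at 5 µM, limit read from the data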
CYP2C19 act = increases human CYP2C19 enzyme activity; P33261; recombinant CYP2C19, luciferin-H EGE luminescence; hits give high values; 0 = fully inhibited enzyme, 1 = untreated enzyme; activation factor at 5 µM; 96,000 tested, under 10 active;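 active means activation factor of at least 2 at 5 µM in the primary screen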;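 further: 0 = wells with 2.5 mM tranylcypromine and 1 = vehicle-only wells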
Numbers without * were called inactive.

`CCOc1ccc(N2CSC3=C(C#N)C(c4ccco4)CC(=O)N3C2)cc1` (stereo unspecified) gave Cav3 T inh -0.057, CYP2C9 act 0.7, CYP2C19 inh 7, CYP2C9 inh 33 and CYP2C19 act 0.9.
Screening COc1cc(-c2nn3c(COc4ccccc4)nnc3s2)cc(OC)c1OC returned CYP2C9 act 0.7, CYP2C19 inh 12, CYP2C9 inh 25 and CYP2C19 act 0.9.
Cc1ccc(S(=O)(=O)N2CCCC(C(=O)NC3=NCCS3)C2)cc1 (stereo unspecified) was read as Cav3 T inh 0.53, CYP2C9 act 1, CYP2C19 inh -3, CYP2C9 inh -1 and CYP2C19 act 1.
CCN1CCCC1Cn1cnc2c([nH]c3cccc(Cl)c32)c1=O (stereo unspecified) was read as Cav3 T inh 0.82, CYP2C9 act 0.9, CYP2C19 inh 7, CYP2C9 inh 8 and CYP2C19 act 0.9.
For COC(=O)Cn1ncc2c(C)n(Cc3ccccc3)c(C)c2c1=O the results were Cav3 T inh 0.0044, CYP2C9 act 0.6, CYP2C19 inh 84*, CYP2C9 inh 40 and CYP2C19 act 0.2.
`Cc1[nH]c2ccc(F)cc2c1CCN(Cc1ccncc1)C(=S)Nc1cccc(F)c1` gave Cav3 T inh -1.5.
`O=C(O)c1cccnc1` gave Cav3 T inh -0.44.
Screening c1ccc(-c2nnc(SCc3nnc(-c4cccs4)o3)o2)cc1 returned Cav3 T inh 0.38, CYP2C9 act 0.7, CYP2C19 inh 34, CYP2C9 inh 31 and CYP2C19 act 0.7.
For COc1ccc(-n2c(N)c(C(=O)NCc3ccco3)c3nc4ccccc4nc32)c(OC)c1 the results were Cav3 T inh -1.5, CYP2C9 act 0.8, CYP2C19 inh 30, CYP2C9 inh 24 and CYP2C19 act 0.7.
`Cc1cccc(-n2c(SCC(=O)Nc3nnc(C)s3)nnc2-c2ccoc2C)c1` gave Cav3 T inh -1.6, CYP2C9 act 0.8, CYP2C19 inh 24, CYP2C9 inh 23 and CYP2C19 act 0.8.
`Cc1onc(-c2ccccc2Cl)c1C(=O)Nc1sc2c(c1C#N)CCC2` gave Cav3 T inh -5.4*, CYP2C9 act 0, CYP2C19 inh 98*, CYP2C9 inh 100* and CYP2C19 act 0.
Screening CC1(C)Cc2c(c(N3CCCCC3)[nH]c(=S)c2C#N)CS1 returned Cav3 T inh 0.57, CYP2C9 act 0.6, CYP2C19 inh 4, CYP2C9 inh 38 and CYP2C19 act 1.
Screening CC(C)C(C)(C#N)NC(=O)CSc1nnc(C(F)(F)F)n1C (stereo unspecified) returned CYP2C9 act 0.9, CYP2C19 inh 4, CYP2C9 inh 5 and CYP2C19 act 1.
Screening CCOC(=O)COn1c(SCC(=O)OCC)nc2ccccc2c1=O returned CYP2C9 act 0.8, CYP2C19 inh 53*, CYP2C9 inh 19 and CYP2C19 act 0.5.
`CCc1ccc(-c2cc(C(=O)Nc3ccc(S(=O)(=O)NC(C)=O)cc3)c3ccccc3n2)cc1` gave Cav3 T inh 1.2, CYP2C9 act 1, CYP2C19 inh 18, CYP2C9 inh 3 and CYP2C19 act 0.8.
For c1ccc(Cn2c(SCc3nc4ccccc4s3)nnc2-c2ccco2)cc1 the results were CYP2C9 act 0.2, CYP2C19 inh 88*, CYP2C9 inh 83* and CYP2C19 act 0.1.
For O=[N+]([O-])c1cc(C(F)(F)F)ccc1NCCc1c[nH]c2ccc(O)cc12 the results were Cav3 T inh -0.65, CYP2C9 act 0.3, CYP2C19 inh 4, CYP2C9 inh 75* and CYP2C19 act 1.
C/C(=C\C#N)n1nc(C)cc1N was read as Cav3 T inh 0.37, CYP2C9 act 1, CYP2C19 inh -3, CYP2C9 inh -2 and CYP2C19 act 1.
Cc1onc(-c2ccccc2Cl)c1-c1nc(-c2ccccn2)no1 was read as CYP2C9 act 0, CYP2C19 inh 32, CYP2C9 inh 97* and CYP2C19 act 0.7.
For CCC(=O)Nc1nnc(Sc2ccc(N(C)C)cc2)s1 the results were CYP2C9 act 1.4, CYP2C19 inh 96*, CYP2C9 inh -38 and CYP2C19 act 0.
For CCN(Cc1ccccc1)C(=O)CSc1nc(C)cc(C)c1C#N the results were Cav3 T inh -4.1*, CYP2C9 act 1.6, CYP2C19 inh 62*, CYP2C9 inh -60 and CYP2C19 act 0.4.
C=CCn1c(CCC(=O)Nc2ccc(C)c(Cl)c2)nnc1SCC(=O)Nc1ccccc1C was read as Cav3 T inh -3.1, CYP2C9 act 0.4, CYP2C19 inh 30, CYP2C9 inh 64* and CYP2C19 act 0.7.
Screening O=C(NCCc1nc2ccccc2[nH]1)c1ccc(F)cc1 returned Cav3 T inh -0.49, CYP2C9 act 0.5, CYP2C19 inh 88*, CYP2C9 inh 51* and CYP2C19 act 0.1.
For O=C(CCl)Nc1ccccc1Sc1ccccc1 the results were Cav3 T inh -0.3, CYP2C9 act 0.9, CYP2C19 inh 64*, CYP2C9 inh 13 and CYP2C19 act 0.4.
CS(=O)(=O)NCCC1=CCCCC1 was read as CYP2C9 act 1, CYP2C19 inh 6, CYP2C9 inh 1 and CYP2C19 act 0.9.
For Cc1cc(-c2ccccc2)n2ncc(C#N)c2n1 the results were Cav3 T inh -0.38, CYP2C9 act 1.1, CYP2C19 inh 7, CYP2C9 inh -10 and CYP2C19 act 0.9.
For O=C(CSc1nnc(-c2cccnc2)n1Cc1ccco1)c1ccc(Br)cc1 the results were Cav3 T inh -1.5, CYP2C9 act 0.2, CYP2C19 inh 88*, CYP2C9 inh 80* and CYP2C19 act 0.1.
`CC(C)Cc1ccc(C(C)C(=O)Nc2nccs2)cc1` (stereo unspecified) gave Cav3 T inh -1.9, CYP2C9 act 0.3, CYP2C19 inh 51*, CYP2C9 inh 68* and CYP2C19 act 0.5.
Screening CCCSC1=C(C#N)C(c2ccccc2C)CC(=O)N1 (stereo unspecified) returned Cav3 T inh 0.45, CYP2C9 act 0.6, CYP2C19 inh 57*, CYP2C9 inh 39 and CYP2C19 act 0.4.
`C=CCOc1c(Cl)cc(CNCCC)cc1Cl` gave Cav3 T inh 0.5, CYP2C9 act 0.8, CYP2C19 inh 59*, CYP2C9 inh 24 and CYP2C19 act 0.4.
O=C(NCc1cccnc1)c1cc(-c2cccs2)on1 was read as CYP2C9 act 0.8, CYP2C19 inh 17, CYP2C9 inh 20 and CYP2C19 act 0.8.
Screening COc1ccc(-c2cc(C(F)(F)F)n3nc(C(=O)NCc4ccco4)cc3n2)cc1OC returned Cav3 T inh -0.9, CYP2C9 act 0.3, CYP2C19 inh 76*, CYP2C9 inh 69* and CYP2C19 act 0.2.
For CCN(CC)c1ccc(-n2c(C)cc(C=O)c2C)cc1 the results were Cav3 T inh -3.3, CYP2C9 act 0.7, CYP2C19 inh 83*, CYP2C9 inh 31 and CYP2C19 act 0.2.
